Measured values as given in article PMC8384837, “Expanding the binding specificity for RNA recognition by a PUF domain”.

Tests used:
Assay in all cases: yeast three-hybrid, YBZ-1, SC-Leu-His + 0.5 mM 3-AT, 4 days
Settings in all cases: tags: N-Gal4 AD-HA kept; label: inside an RPR1-promoter hybrid RNA with tandem MS2 sites; ssRNA
[1] = target: PUM1 PUF domain R5-MKC (Homo sapiens, UniProt Q14671 828-1176, C1007M;R1008K;Q1011C)
Summary of the method: (§1)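 The interaction score is the logarithmic change in variant frequency from input to selection. It uses log2, with a pseudocount of 1 for absent variants, and frequencies came from PCR-amplified, Illumina-sequenced repeat regions. The libraries were Pumilio-1 PUF domains randomized at the three base-contacting residues per repeat, co-expressed with matching RNA elements in strain YBZ-1 (LexA–MS2 coat fusion, HIS3 reporter). Plating lasted four days on SC-Leu (input) or SC-Leu-His + 0.5 mM 3-AT (selection).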

[2] = target: PUM1 PUF domain R4-RFP (Homo sapiens, UniProt Q14671 828-1176, N971R;H972F;Q975P)
Summary of the method: as §1

[3] = target: PUM1 PUF domain R5-KCL (Homo sapiens, UniProt Q14671 828-1176, C1007K;R1008C;Q1011L)
Summary of the method: as §1

[4] = target: T1, PUM1 PUF domain R6-FRS (Homo sapiens, UniProt Q14671 828-1176, N1043F;Y1044R;Q1047S)
T1 sequence: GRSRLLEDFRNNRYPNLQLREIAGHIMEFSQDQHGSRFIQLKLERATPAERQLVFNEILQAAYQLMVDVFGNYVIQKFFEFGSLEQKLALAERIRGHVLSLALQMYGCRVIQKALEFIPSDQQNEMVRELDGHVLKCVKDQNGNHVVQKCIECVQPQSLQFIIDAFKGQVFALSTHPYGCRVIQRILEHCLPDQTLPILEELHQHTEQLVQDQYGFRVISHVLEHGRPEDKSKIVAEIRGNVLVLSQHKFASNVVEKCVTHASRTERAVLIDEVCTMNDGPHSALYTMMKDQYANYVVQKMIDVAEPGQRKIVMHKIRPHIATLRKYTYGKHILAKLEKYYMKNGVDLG
Summary of the method: as §1

[5] = target: PUM1 PUF domain R5-MYR (Homo sapiens, UniProt Q14671 828-1176, C1007M;R1008Y;Q1011R)
Summary of the method: as §1

[6] = target: PUM1 PUF domain R5-SPR (Homo sapiens, UniProt Q14671 828-1176, C1007S;R1008P;Q1011R)
Summary of the method: as §1

[7] = target: PUM1 PUF domain R2-EWL (Homo sapiens, UniProt Q14671 828-1176, N899E;Y900W;Q903L)
Summary of the method: as §1

[8] = target: PUM1 PUF domain R3-FCM (Homo sapiens, UniProt Q14671 828-1176, C935F;R936C;Q939M)
Summary of the method: as §1

## GGCUAGAACUAGUGGAUCCCCCGGCGCCCGGCGGCUCGAGCCCGGGUAAGUGUUAAUAGUCUGCAUGCCGCCGGGCGCCAUGCCUGCAGGUCGACUCUAGAAAACAUG
[1]
  binding signal: 2.53 log2 enrichment (interaction score)

## GGCUAGAACUAGUGGAUCCCCCGGCGCCCGGCGGCUCGAGCCCGGGUAAGUGUAAAUAGUCUGCAUGCCGCCGGGCGCCAUGCCUGCAGGUCGACUCUAGAAAACAUG
[2]
  binding signal: 6.66 log2 enrichment (interaction score)
[3]
  binding signal: 2.45 log2 enrichment (interaction score)
[4]
  binding signal: 2.9 log2 enrichment (interaction score)
[5]
  binding signal: 2.55 log2 enrichment (interaction score)

## GGCUAGAACUAGUGGAUCCCCCGGCGCCCGGCGGCUCGAGCCCGGGUAAGUGUAUAUAGUCUGCAUGCCGCCGGGCGCCAUGCCUGCAGGUCGACUCUAGAAAACAUG
[2]
  binding signal: 3.26 log2 enrichment (interaction score)

## GGCUAGAACUAGUGGAUCCCCCGGCGCCCGGCGGCUCGAGCCCGGGUAAGUGUCAAUAGUCUGCAUGCCGCCGGGCGCCAUGCCUGCAGGUCGACUCUAGAAAACAUG
[3]
  binding signal: 3.63 log2 enrichment (interaction score)
[6]
  binding signal: 5.38 log2 enrichment (interaction score)

## GGCUAGAACUAGUGGAUCCCCCGGCGCCCGGCGGCUCGAGCCCGGGUAAGUGUAAAAAGUCUGCAUGCCGCCGGGCGCCAUGCCUGCAGGUCGACUCUAGAAAACAUG
[7]
  binding signal: 6.51 log2 enrichment (interaction score)

## GGCUAGAACUAGUGGAUCCCCCGGCGCCCGGCGGCUCGAGCCCGGGUAAGUGUAAGUAGUCUGCAUGCCGCCGGGCGCCAUGCCUGCAGGUCGACUCUAGAAAACAUG
[8]
  binding signal: 4.3 log2 enrichment (interaction score)
